Bioassay records as filed in PubChem BioAssay.
In the library only some 12% were active in any assay of this set; here they are far more common.
BAZ2B inh = inhibitors of human BAZ2B bromodomain. Q9UIF8. AlphaScreen BAZ2B-H3K14Ac peptide displacement. Potency, µM (top dose mostly 114 µM), inactives show top-dose activity change, negative = inhibition, actives largely listed as inhibitors. hit rate 4.4% among 360,000; also: potency is read from the fitted curve at half-maximal effect; % is scaled to controls: 0 for no effect and ±100 for the full control effect; nearly all actives have a fitted effect of over 60% in size
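AlphaScreen luminescence quantifies BAZ2B engagement of H3K14Ac peptide; the protein and biotinylated peptide are both at 50 nM final, buffer PBS pH 7.4 with 0.01% Tween-20, all steps at room temperature.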
G9a inh = G9a (human) methyltransferase inhibition; Potency, µM (titrated, usually from 102 µM), without a hit: top-dose activity, negative = inhibition, most hits filed as inhibitors; Q96KQ7; AID 504332; hit rate 8.8% among 350,000; G9a H3K9 monomethylation, AlphaScreen, 2 h; also: potency is read from the fitted curve at half-maximal effect; % is scaled to controls: 0 for no effect and ±100 for the full control effect; nearly all actives have a fitted effect of over 75% in size
Target sequence (Q96KQ7 913-1193 limits assumed): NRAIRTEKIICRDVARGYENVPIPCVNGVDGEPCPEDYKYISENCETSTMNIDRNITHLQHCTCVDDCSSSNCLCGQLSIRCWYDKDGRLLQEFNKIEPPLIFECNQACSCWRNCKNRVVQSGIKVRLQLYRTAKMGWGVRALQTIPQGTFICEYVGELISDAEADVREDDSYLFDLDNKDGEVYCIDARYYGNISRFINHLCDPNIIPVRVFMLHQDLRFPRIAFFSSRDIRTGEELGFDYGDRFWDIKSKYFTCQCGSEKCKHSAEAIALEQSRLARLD
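Chemiluminescent proximity detection of H3K9 monomethylation, read after 10 min bead incubation in the dark. Reaction: 20 nM G9a, 500 nM biotin-H3K9 peptide, 20 uM SAM cofactor, 2 h, room temperature, following 15 min enzyme-compound preincubation.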
JMJD2A Tudor = blocks the human JMJD2A Tudor domain. Potency, µM (series often up to 114 µM), without a hit: at the top dose activity change, negative = inhibition, most hits filed as inhibitors. hit rate 4.4% among 390,000. AlphaScreen JMJD2A-Tudor / H3K4me3 peptide binding. O75164. AID 504339; also: potency is read from the fitted curve at half-maximal effect; % is scaled to controls: 0 for no effect and ±100 for the full control effect; nearly all actives have a fitted effect of over 50% in size
PLK1 PBD block = PLK1 (human) polo-box domain binding inhibition; Plk1 PBD binding of FITC phosphopeptide, fluorescence polarization; AID 720504; P53350; Potency, µM, for inactives: max response, negative = inhibition, actives largely listed as inhibitors; hit rate 2.8% among 360,000; also: potency is read from the fitted curve at half-maximal effect; series mostly up to about 57 µM; % is scaled to controls: 0 for no effect and ±100 for the full control effect; nearly all actives have a fitted effect of over 65% in size
PI5P4Ka inh = inhibitors of human PI5P4K alpha | P48426 | PI5P4Kalpha enzyme, ADP-Glo luminescence, 60 min; active compounds read low | max response, % | hit rate 1.2% among 330,000 | AID 652105; active = max response of -50% or lower; inconclusive = between -30% and -50%; inactive = -30% or higher; also: value at the top dose of about 77 µM; % is scaled to controls: 0 for no effect and ±100 for the full control effect
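Reactions run in 0.038 M HEPES pH 7.4, 0.28 mM EGTA, 0.1% CHAPS and 5% DMSO, with PI5P4Kalpha, substrate, compound and 5 microM ATP final, one hour at room temperature. Readout is ADP-Glo luminescence.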
HP1b chromo inh = inhibitors of HP1-beta chromodomain binding to methylated histone tails. hit rate 0.56% among 390,000. Potency, µM (titrated, usually from 114 µM), for the others: at the top dose activity change, negative = inhibition, most hits filed as inhibitors. AlphaScreen HP1-beta / biotin-H3K9me3 peptide binding. P83916. AID 540317; also: potency is read from the fitted curve at half-maximal effect; nearly all actives have a fitted effect of over 70% in size
Target sequence (P83916 whole entry, looked up): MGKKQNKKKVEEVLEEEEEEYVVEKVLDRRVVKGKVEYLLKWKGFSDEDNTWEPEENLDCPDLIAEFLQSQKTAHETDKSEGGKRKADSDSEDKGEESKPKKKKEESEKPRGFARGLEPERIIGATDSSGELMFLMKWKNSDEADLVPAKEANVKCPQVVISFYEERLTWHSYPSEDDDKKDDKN
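AlphaScreen: HP1-beta (50 nM) preformed 30 min with biotin-H3(1-18)K9me3 peptide (50 nM) in PBS pH 7.4, 0.01% Tween-20. Compound added for 30 min at RT, then streptavidin donor/nickel chelate acceptor beads (10 ug/mL) for 30 min.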
* = called active by the depositor; ? = inconclusive; . = no result given; [ ] = remark or other dose. Unless noted, calls follow the shape of the dose curve; as a rule, active = well fitted curve in the direction sought with a large enough effect; inconclusive = small, poorly fitted or top-dose-only effect, or another doubt; inactive = no such curve, though single readings can be large; an effect the other way counts as inactive or inconclusive.

SMILES	BAZ2B inh	G9a inh	JMJD2A Tudor	PLK1 PBD block	PI5P4Ka inh	HP1b chromo inh
COc1cc(-c2ccccc2)nc2ccccc12	53%	-20%[59 µM]	55%	0%	7	104%
Cc1ccc(CNC(=O)c2cn(C3CCCC3)c(=O)c3c2c2ccccc2n3C)o1	56µM*	11µM*	.	.	.	.
CC(C)(C)c1ccc(OCc2cc(=O)n3c4c(sc3n2)CCCC4)cc1	0%	5%[59 µM]	-11%	.	.	19%
C=CCn1c(SCCOC)nc2c1c(=O)[nH]c(=O)n2C	-4%	40µM*	-11%	?	-13	1%
Cc1cc(C)cc(C(=O)NCC(=O)N2CCC(C(N)=O)CC2)c1	.	.	-1%	4%	-2	13%
Nc1c(C(=O)Nc2cccc(F)c2)c2ccccn2c1C(=O)c1ccccc1	-2%	1%[59 µM]	-9%	.	.	15%
CC1CCN(CC(=O)Nc2ccc(S(=O)(=O)N3CCC(C)CC3)cc2)CC1	?	.	0.79µM*	5%	-8	?
CCCOc1ccc(CNC(=O)Cn2cc3c(n2)-c2c(oc(C(=O)N4CCOCC4)c2C)CC3)cc1	?	?	-12%	.	.	23%
COc1ccc(CC(=O)OCC(=O)Nc2ccc(N3CCOCC3)cc2)cc1	6%	50µM*	-16%	4%	5	16%
COc1cccc(NC(=O)CN2CCSc3ccccc32)c1	?	22µM*	-33%	-1%	-13	3%
CCOCc1nc(N)nc(N)c1-c1cccc(Cl)c1	.	.	.	2%	8	.
CC1CC(OCC(O)C[N+]2(C)CCOCC2)CC(C)(C)C1 (stereo not drawn)	11%	40µM*	-2%	-15%	1	?
COc1cc2c(cc1OC)CN(c1nc(-c3cccnc3)nc3ccccc13)CC2	40µM*	50µM*	?	4%	2	-19%
O=S(=O)(c1cc(Cl)ccc1Cl)N1CCNCC1	10%	12%	-19%	-6%	.	18%
N#Cc1nc(N2CCCCC2)nc(N2CCCCC2)n1	.	.	8%[57.1 µM]	.	.	41%[57 µM]
COC(=O)Cc1c(C)c2ccc(OCC(=O)N3CCC(C)CC3)c(C)c2oc1=O	-15%	20%	-8%	-20%	-3	15%
Cc1cc2n(n1)SC(Nc1ccccc1)N2 (stereo not drawn)	-33%	1.8µM*	7.9µM*	-3%	-3	?
COC(=O)c1ccc2c(c1O)C(=O)c1ccccc1C2=O	?	13µM*	?	-5%	-7	-18%
NCCCC[C@@H]1NC(=O)c2cc([N+](=O)[O-])cc(F)c2NCCCC[C@@H](C(N)=O)NC(=O)CNC1=O	0%	-22%	-24%	1%	2	37%
O=[N+]([O-])c1ccc(S(=O)(=O)Nc2ccc(S(=O)(=O)N3CCCC3)cc2)cc1	-21%	35µM*	-1%	-6%	-3	14%
CCN1CCCC1CNC(=O)c1ccc(N2CCOCC2)c(NS(=O)(=O)c2ccc(OC)cc2)c1 (stereo not drawn)	-16%	50µM*	-17%	-6%	6	30%
CC1(C)CC(=O)CC2(C1)NCC(c1ccccc1)c1c2[nH]c2ccccc12 (stereo not drawn)	-35%	?	?	-2%	-8	16%
COc1cc(-n2c(-c3ccccc3)n[nH]c2=S)c(OC)cc1Cl	?	.	-18%	-5%	-6	33%
CC(=O)Oc1ccc(C(=O)[C@H]2[C@H]3C(=O)N(c4cccc5ccccc45)C(=O)[C@H]3[C@@H]3C=CC=NN32)cc1	?	?	?	42µM*	-27	-20%
Nc1[nH]ncc1N=Nc1ccc(Cl)cc1	?	-15%	-34%	-7%	-2	-3%
O=CN1CCN(C(=O)c2ccccc2F)CC1	.	0%[59 µM]	-7%	-6%	10	11%
O=C(c1cc2cc(Cl)ccc2[nH]1)N1CCc2ccccc2C1	-18%[57.1 µM]	50µM*	25%	2%	-1	60%
CCN(C(=O)CSc1nnc(-c2cccc(Cl)c2)n1N)c1c(N)n(Cc2ccccc2)c(=O)[nH]c1=O	.	.	-8%	-12%	-1	18%
Cc1oc(-c2ccccc2)nc1CSc1nnc(C)n2c1cc1sccc12	-16%	-35%[59 µM]	-15%	.	.	24%
